Measured values taken from the supplement of paper PMC10849652.
Targets with a hit are over-represented here; the source holds about 7,900 in all. About 0.6% of all pairs of compound and target were hits. A number with no mark means an inactive call.

How the values were obtained:
Test in all cases: log2 fold change, soluble protein after heating vs DMSO (PISA); higher = thermal stabilisation; K562 cells, 10 uM, 30 min; active = over 0.2 and 3.5 SD of the protein, either way, in both replicates (recomputed)
saracatinib = compound: CN1CCN(CCOc2cc(OC3CCOCC3)c3c(Nc4c(Cl)ccc5c4OCO5)ncnc3c2)CC1 [saracatinib]
In short: (§1)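 Thermal stability values are relative to control samples and come from duplicates. They are expressed as log2 fold changes. For measurement, K562 cells (2×10^6 cells/mL) received 10 μM compound for 30 min, and aliquots were heated for 3 min over 48°C-58°C, pooled, and extracted at 4°C in PBS with 0.5% NP-40. Soluble protein, the supernatant after 21,000xg for 90 min, was quantified by TMTpro 16plex LC-MS/MS with equalised channel sums.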

sotrastaurin = compound: CN1CCN(c2nc(C3=C(c4c[nH]c5ccccc45)C(=O)NC3=O)c3ccccc3n2)CC1 [sotrastaurin]
In short: as §1

alvocidib = compound: CN1CC[C@H](c2c(O)cc(O)c3c(=O)cc(-c4ccccc4Cl)oc23)[C@H](O)C1 [alvocidib]
In short: as §1

Tubastatin A = compound: CN1CCc2c(c3ccccc3n2Cc2ccc(C(=O)NO)cc2)C1 [Tubastatin A]
In short: as §1

[1] = compound: CNC(=O)C1=CC=CC=C1NC2=NC(=NC=C2Cl)NC3=C(C=C(C=C3)N4CCOCC4)OC
In short: as §1

defactinib = compound: CNC(=O)c1ccc(Nc2ncc(C(F)(F)F)c(NCc3nccnc3N(C)S(C)(=O)=O)n2)cc1 [defactinib]
In short: as §1

rucaparib = compound: CNCc1ccc(-c2[nH]c3cc(F)cc4c3c2CCNC4=O)cc1 [rucaparib]
In short: as §1

[2] = compound: CNc1nc(-c2ccc3c(N)n[nH]c3c2)cc(N2C[C@@H](C(=O)NC3CCCCC3)CC[C@H]2C)n1
In short: as §1

encorafenib = compound: COC(=O)N[C@@H](C)CNc1nccc(-c2cn(C(C)C)nc2-c2cc(Cl)cc(NS(C)(=O)=O)c2F)n1 [encorafenib]
In short: as §1

[3] = compound: COC(=O)[C@H](CCSC)NC(=O)C1=C(C=C(C=C1)NC[C@H](CS)N)C2=CC=CC=C2
In short: as §1

Chain of UniProt Q7Z6E9 (Q7Z6E9 whole entry, looked up): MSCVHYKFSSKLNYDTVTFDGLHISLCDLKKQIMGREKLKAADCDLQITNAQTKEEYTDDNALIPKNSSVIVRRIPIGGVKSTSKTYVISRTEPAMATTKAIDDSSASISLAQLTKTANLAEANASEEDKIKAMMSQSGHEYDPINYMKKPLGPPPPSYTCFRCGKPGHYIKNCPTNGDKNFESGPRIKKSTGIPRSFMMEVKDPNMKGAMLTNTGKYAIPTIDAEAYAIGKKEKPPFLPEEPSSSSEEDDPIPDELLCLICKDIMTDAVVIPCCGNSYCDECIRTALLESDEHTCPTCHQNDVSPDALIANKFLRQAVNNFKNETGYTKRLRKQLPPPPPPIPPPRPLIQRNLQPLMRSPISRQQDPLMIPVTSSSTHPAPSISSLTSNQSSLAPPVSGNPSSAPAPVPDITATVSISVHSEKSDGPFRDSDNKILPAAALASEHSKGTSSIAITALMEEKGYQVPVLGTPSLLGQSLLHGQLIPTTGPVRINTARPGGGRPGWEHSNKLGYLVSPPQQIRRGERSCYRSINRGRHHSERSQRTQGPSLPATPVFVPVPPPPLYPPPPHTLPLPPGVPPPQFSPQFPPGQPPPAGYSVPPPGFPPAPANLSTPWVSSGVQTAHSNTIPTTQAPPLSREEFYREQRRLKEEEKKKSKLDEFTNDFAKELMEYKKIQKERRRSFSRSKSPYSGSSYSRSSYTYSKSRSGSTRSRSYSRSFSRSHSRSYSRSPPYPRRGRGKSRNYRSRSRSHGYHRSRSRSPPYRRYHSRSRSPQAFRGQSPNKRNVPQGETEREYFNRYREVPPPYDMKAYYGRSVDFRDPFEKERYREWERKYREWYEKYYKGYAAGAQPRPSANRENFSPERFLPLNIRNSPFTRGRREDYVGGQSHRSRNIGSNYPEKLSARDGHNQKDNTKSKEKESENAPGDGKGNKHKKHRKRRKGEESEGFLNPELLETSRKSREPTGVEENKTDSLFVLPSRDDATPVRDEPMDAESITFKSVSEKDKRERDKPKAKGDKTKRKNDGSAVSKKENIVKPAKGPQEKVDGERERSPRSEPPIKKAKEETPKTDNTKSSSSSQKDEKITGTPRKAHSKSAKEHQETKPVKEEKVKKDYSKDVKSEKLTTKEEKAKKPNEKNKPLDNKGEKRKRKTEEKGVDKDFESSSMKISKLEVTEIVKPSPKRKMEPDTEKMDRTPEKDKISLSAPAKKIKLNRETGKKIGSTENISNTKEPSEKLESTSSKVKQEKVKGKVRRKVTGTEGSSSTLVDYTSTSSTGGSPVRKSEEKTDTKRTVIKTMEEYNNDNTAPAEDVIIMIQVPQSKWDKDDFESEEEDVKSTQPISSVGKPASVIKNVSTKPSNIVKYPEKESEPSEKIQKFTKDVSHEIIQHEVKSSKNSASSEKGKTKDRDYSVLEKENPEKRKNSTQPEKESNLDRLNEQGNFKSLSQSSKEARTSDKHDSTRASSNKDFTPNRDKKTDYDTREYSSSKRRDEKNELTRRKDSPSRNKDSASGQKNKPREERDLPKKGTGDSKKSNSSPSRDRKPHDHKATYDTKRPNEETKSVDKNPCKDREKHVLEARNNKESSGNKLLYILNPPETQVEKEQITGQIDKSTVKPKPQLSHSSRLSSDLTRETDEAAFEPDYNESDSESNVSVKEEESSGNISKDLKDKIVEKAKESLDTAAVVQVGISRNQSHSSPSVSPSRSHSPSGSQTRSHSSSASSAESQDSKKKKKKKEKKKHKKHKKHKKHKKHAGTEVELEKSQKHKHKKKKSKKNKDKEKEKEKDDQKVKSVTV
Chain of UniProt Q9BWJ5 (Q9BWJ5 whole entry, looked up): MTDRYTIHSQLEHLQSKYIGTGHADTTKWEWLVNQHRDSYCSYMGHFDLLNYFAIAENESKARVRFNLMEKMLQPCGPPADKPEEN
Chain of UniProt Q96ER3 (Q96ER3 whole entry, looked up): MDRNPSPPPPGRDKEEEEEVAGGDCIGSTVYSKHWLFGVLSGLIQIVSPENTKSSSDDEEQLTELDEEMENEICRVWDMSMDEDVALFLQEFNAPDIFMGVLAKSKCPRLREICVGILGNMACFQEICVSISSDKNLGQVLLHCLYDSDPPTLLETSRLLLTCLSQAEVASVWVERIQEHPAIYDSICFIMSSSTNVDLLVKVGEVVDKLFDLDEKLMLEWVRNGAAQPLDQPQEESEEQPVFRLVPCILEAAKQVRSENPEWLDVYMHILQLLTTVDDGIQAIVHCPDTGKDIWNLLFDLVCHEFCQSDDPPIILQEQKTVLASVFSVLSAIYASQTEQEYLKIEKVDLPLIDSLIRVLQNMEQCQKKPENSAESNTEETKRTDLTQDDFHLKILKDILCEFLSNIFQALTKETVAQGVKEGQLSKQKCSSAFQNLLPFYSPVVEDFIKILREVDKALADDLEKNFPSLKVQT
Chain of UniProt A6NEQ0 (A6NEQ0 whole entry, looked up): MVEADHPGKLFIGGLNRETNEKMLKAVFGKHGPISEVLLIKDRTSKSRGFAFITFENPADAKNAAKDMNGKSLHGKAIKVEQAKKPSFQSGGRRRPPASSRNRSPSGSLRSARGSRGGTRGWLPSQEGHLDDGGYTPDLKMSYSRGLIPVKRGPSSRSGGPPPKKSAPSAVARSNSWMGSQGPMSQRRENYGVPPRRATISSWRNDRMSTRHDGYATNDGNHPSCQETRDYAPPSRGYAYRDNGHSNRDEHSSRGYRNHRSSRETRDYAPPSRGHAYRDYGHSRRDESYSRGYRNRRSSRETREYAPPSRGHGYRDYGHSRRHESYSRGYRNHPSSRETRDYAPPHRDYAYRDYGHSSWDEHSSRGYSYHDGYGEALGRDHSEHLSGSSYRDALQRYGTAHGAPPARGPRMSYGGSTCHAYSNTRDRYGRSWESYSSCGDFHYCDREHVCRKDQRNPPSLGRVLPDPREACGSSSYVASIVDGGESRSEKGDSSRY
Chain of UniProt Q8IZE3 (Q8IZE3 whole entry, looked up): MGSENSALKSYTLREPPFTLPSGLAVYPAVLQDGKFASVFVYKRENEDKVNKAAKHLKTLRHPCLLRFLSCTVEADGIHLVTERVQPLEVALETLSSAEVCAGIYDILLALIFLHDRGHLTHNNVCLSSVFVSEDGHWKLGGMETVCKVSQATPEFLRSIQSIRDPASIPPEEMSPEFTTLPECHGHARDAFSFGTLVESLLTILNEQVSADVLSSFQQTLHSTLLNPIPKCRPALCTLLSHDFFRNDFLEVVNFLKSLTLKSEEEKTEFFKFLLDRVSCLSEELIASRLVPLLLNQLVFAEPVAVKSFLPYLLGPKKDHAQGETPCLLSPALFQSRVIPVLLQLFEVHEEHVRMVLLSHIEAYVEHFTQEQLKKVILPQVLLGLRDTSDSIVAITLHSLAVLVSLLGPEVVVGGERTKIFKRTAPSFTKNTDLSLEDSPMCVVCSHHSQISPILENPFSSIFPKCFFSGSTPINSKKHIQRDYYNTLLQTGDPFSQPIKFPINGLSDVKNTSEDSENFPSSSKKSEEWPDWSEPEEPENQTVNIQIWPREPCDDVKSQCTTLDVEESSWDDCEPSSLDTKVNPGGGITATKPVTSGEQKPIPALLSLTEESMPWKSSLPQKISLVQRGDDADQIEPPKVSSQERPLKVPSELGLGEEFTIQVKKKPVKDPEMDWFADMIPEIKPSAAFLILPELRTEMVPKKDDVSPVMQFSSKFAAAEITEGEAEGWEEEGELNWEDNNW
Chain of UniProt Q02383 (Q02383 whole entry, looked up): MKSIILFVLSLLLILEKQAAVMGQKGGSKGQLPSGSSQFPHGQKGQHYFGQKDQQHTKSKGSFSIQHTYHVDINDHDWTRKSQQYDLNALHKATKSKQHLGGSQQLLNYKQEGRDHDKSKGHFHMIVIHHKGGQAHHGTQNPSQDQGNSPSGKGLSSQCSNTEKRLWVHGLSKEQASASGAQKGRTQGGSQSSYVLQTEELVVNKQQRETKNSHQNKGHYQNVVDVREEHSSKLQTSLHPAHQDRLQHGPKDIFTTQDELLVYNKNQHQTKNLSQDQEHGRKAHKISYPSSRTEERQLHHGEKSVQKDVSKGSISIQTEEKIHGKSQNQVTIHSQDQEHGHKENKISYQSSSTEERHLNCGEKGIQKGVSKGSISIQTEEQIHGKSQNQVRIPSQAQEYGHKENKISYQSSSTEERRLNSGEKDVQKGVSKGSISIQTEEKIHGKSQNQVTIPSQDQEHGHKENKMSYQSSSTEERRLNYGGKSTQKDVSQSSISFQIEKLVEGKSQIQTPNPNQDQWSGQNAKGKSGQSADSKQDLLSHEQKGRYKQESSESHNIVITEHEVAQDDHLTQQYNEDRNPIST
Chain of UniProt Q9H4A4 (Q9H4A4 whole entry, looked up): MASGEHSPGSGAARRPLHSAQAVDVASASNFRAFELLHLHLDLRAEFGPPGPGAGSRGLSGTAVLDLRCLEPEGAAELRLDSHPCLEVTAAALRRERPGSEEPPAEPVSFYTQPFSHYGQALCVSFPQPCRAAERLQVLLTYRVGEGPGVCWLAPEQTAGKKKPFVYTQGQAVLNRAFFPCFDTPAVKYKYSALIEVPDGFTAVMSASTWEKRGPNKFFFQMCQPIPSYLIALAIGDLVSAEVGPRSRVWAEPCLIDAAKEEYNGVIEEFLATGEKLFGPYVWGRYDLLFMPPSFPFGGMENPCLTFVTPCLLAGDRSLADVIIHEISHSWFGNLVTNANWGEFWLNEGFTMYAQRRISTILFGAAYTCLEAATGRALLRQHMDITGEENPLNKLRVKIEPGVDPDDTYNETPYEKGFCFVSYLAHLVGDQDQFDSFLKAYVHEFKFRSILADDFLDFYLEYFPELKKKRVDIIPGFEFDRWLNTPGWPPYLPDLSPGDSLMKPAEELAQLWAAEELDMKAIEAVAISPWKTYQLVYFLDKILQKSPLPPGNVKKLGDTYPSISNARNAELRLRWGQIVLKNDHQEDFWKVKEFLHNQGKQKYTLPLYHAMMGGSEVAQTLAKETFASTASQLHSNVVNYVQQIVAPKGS
Chain of UniProt O95059 (O95059 whole entry, looked up): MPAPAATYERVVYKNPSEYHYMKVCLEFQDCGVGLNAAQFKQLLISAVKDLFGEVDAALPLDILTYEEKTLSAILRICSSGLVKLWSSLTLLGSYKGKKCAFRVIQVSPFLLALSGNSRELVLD

Target | log2 fold change (saracatinib) | log2 fold change (sotrastaurin) | log2 fold change (alvocidib) | log2 fold change (Tubastatin A) | log2 fold change [1] | log2 fold change (defactinib) | log2 fold change (rucaparib) | log2 fold change [2] | log2 fold change (encorafenib) | log2 fold change [3]
RBM33 (UniProt Q96EV2) | 0.071 | -0.017 | -0.177 | 0.007 | -0.021 | -0.273 (active) | -0.017 | -0.044 | 0.02 | 0.03
RPS13 (UniProt P62277) | -0.149 | 0 | 0.287 | 0.106 | 0.097 | 0.339 | 0.261 | 0.111 | 0.137 | 0.031
RNPEP (UniProt Q9H4A4) | -0.02 | -0.038 | -0.106 | 0.064 | 0.034 | -0.036 | -0.004 | 0.04 | -0.005 | -0.041
RAD50 isoform 2 (UniProt Q92878) | 0.012 | -0.024 | -0.084 | -0.025 | 0 | -0.103 | 0.006 | 0.006 | 0.008 | -0.019
RPS2 (UniProt P15880) | -0.058 | 0 | 0.25 | 0.059 | 0.064 | 0.261 | 0.153 | 0.081 | 0.07 | 0.042
RPS5 (UniProt P46782) | -0.038 | 0.018 | 0.167 | 0.084 | 0.065 | 0.121 | 0.096 | 0.103 | 0.054 | -0.026
RABGAP1L isoform 5 (UniProt Q5R372) | -0.027 | 0.017 | -0.053 | -0.056 | -0.014 | – | – | -0.071 | – | –
SLC19A1 (UniProt P41440) | 0.012 | -0.173 | 0.06 | -0.021 | -0.035 | -0.061 | -0.179 | -0.048 | 0.041 | -0.003
SDCBP (UniProt O00560) | -0.012 | 0.021 | -0.096 | 0.025 | 0.007 | 0.042 | 0.117 | -0.541 (active) | 0.06 | -0.001
SAAL1 (UniProt Q96ER3) | 0.001 | -0.044 | 0.355 (active) | -0.089 | 0.042 | 0.203 | 0.031 | -0.069 | 0.017 | -0.031
SETMAR (UniProt Q53H47) | -0.007 | -0.132 | -0.029 | -0.402 | 0.006 | -0.026 | -0.004 | 0.005 | 0.198 | -0.084
RAC1 (UniProt P63000) | 0.097 | -0.041 | -0.031 | 0.057 | -0.009 | -0.012 | 0.075 | 0.043 | -0.064 | -0.037
RPP14 (UniProt O95059) | 0.064 | -0.01 | 0.007 | 0.059 | -0.039 | 0.012 | 0.004 | -0.029 | 0.046 | -0.034
RAD51 (UniProt Q06609) | -0.013 | 0.004 | -0.002 | 0.099 | 0.337 (active) | 0.027 | -0.035 | -0.011 | 0.005 | -0.041
RNF220 (UniProt Q5VTB9) | 0.012 | 0.022 | -0.066 | 0.066 | -0.008 | -0.059 | -0.043 | -0.038 | 0.031 | 0.015
SEPTIN5 (UniProt G3XAH0) | 0.045 | 0.023 | -0.033 | -0.038 | 0.042 | -0.023 | – | 0.032 | – | 0.028
RMC1 (UniProt Q96DM3) | -0.002 | -0.01 | -0.105 | 0.007 | 0.014 | -0.041 | 0.029 | 0.014 | -0.013 | -0.018
SCYL3 isoform 2 (UniProt Q8IZE3) | 0.014 | – | 0.142 | -0.063 | -0.042 | -0.014 | 0.06 | -0.009 | 0.021 | -0.025
RUNX1 isoform 8 (UniProt Q01196) | -0.025 | -0.132 | – | – | -0.046 | 0.01 | 0.024 | 0.014 | 0.183 | 0.047

Target | log2 fold change (saracatinib) | log2 fold change (sotrastaurin) | log2 fold change (alvocidib) | log2 fold change (Tubastatin A) | log2 fold change [1] | log2 fold change (defactinib) | log2 fold change (rucaparib) | log2 fold change [2] | log2 fold change (encorafenib) | log2 fold change [3]
SH3PXD2B (UniProt A1X283) | – | -0.017 | -0.047 | -0.013 | 0.061 | 0.013 | 0.238 | – | 0.011 | 0.359
RMDN2 isoform 2 (UniProt Q96LZ7) | – | – | – | – | – | -0.218 | – | – | – | -0.206
RPS3A (UniProt D6R9B6) | -0.125 | 0.202 | – | 0.051 | – | – | – | -0.086 | – | –
RPAIN isoform 8 (UniProt Q86UA6) | -0.036 | -0.09 | -0.036 | -0.016 | – | -0.231 | – | -0.082 | – | 0.094
SF3B5 (UniProt Q9BWJ5) | -0.382 | 0.055 | – | 0.048 | 0.023 | -0.039 | 0.086 | -0.015 | -0.025 | 0.061
SAP30 (UniProt O75446) | -0.018 | -0.185 | -0.035 | – | 0.121 | -0.003 | – | 0.014 | – | 0.044
RPS3 (UniProt E9PJN9) | -0.069 | – | – | 0.105 | – | – | 0.064 | -0.028 | 0.052 | –
SDCBP isoform 2 (UniProt O00560) | -0.175 | 0.042 | – | -0.301 | 0.115 | – | -0.036 | -0.756 (active) | 0.032 | –
SEMG2 (UniProt Q02383) | – | -0.016 | 0.206 | 0.025 | – | – | -0.033 | – | -0.011 | –
RICTOR isoform 3 (UniProt Q6R327) | 0.087 | 0.708 (active) | – | 0.092 | 0.114 | – | -0.128 | 0.154 | 0.068 | –
RBMY1E (UniProt A6NEQ0) | – | – | -0.015 | 0.016 | -0.049 | – | -0.055 | – | 0.182 | –
SDC3 (UniProt O75056) | -0.251 | -0.074 | 0.051 | 0.163 | – | -0.004 | -0.513 | 0.036 | 0.125 | 0.034
RNF41 (UniProt Q9H4P4) | – | – | – | – | – | – | -0.087 | – | -0.016 | –
RPS19 (UniProt M0R2L9) | – | – | – | -0.186 | – | – | – | – | – | –
RAD50, A0A494C0Y7 | -0.101 | 0.048 | -0.026 | -0.079 | – | -0.146 | -0.206 | 0.198 | 0.15 | -0.055
RNF26 (UniProt Q9BY78) | – | – | – | – | – | 0.119 | – | – | – | 0.292
RALGPS2 (UniProt Q86X27) | -0.042 | – | 0.192 | 0.18 | -0.098 | 0.176 | -0.133 | 0.159 | 0.425 | -0.101
RBBP6 (UniProt Q7Z6E9) | – | 0.11 | -0.17 | 0.074 | -0.006 | -0.056 | 0.067 | – | 0.055 | 0.04
